Measured values as given in PubChem BioAssay AID652067 (The Scripps Research Institute Molecular Screening Center, 2013).
Out of some 370,000 compounds screened, about 5,400 (1.5%) were called active.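 Rule for the calls: active = activation above the mean of all tested compounds plus 3 SD (cut at about 5.5% in these data); inactive = the rest.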 Shown is part of a subset that was picked to be rich in actives.

The compounds below were run on DAF-12 nuclear receptor (Haemonchus contortus) (assay: hcDAF-12 driven luciferase reporter activation – cell-based, luminescence, HEK293, lit1-tk-luc reporter, primary screen (AID 652067;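 note: 100% = response to 3 µM Δ7-dafachronic acid high control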)). Settings: HEK293 hcDAF-12 lit1-tk-luc reporter, at 6.8 µM, stronger effect = higher value, 0% DMSO, 100% Δ7-dafachronic acid.
COc1ccc(/C=N/Nc2ncnc3sc4c(c23)CCCC4)cc1O was tested, and the activation was 2.31% (inactive). COc1ccc(C2=Nc3cc(C)ccc3OC2)cc1 was tested, and the activation was 12.7% (active). With CCOc1ccc(/C(O)=C2\C(=O)C(=O)N(c3ccc(OC)cc3)C2c2ccccc2[N+](=O)[O-])cc1 (stereo unspecified) the activation was 6.27% (active). For COc1ccc(C)cc1NC(=O)CN1c2cccc3cccc(c23)S1(=O)=O, the activation was -2.24% (inactive). Cc1cnc(C)c(N2CCN(C(=O)C3CCC(=O)N(CCc4cccc(F)c4)C3)CC2)n1 (stereo unspecified) was tested, and the activation was -0.94% (inactive). With Cc1ccc(CSc2nnc(SCC(=O)NN=Cc3cc(Br)ccc3F)s2)cc1 the activation was -0.88% (inactive). In the case of O=C(CSc1nc2ccccc2n1Cc1ccccc1)NNC(=S)Nc1ccccc1, the activation is reported as -1.89% (inactive). O=C(Nc1ccccc1)O/N=C1\CCCCC1c1ccc([N+](=O)[O-])cc1[N+](=O)[O-] (stereo unspecified) was tested, and the activation was -1.35% (inactive). For Cc1cccc(C)c1NC(=O)C(c1ccc(C(F)(F)F)cc1)n1c(=O)c(-c2ccco2)nc2ccccc21 (stereo unspecified), the activation was 0.34% (inactive). Cc1ccc(NC(=O)CC2C(=O)N(Cc3ccccc3)C(=S)N2NC(=O)c2cccc(F)c2)c(C)c1 (stereo unspecified) was tested, and the activation was 0.38% (inactive). COc1ccccc1OCc1nc2ccccc2s1 was tested, and the activation was 17.9% (active). In the case of C/C(=N\NC(=O)OC(C)(C)C)c1ccc[nH]1, the activation is reported as 1.29% (inactive). For O=C(N[C@H](C(=O)N1CCC[C@H]1C(=O)NCCc1ccccc1Cl)c1ccccc1)c1ccccc1, the activation was -0.38% (inactive). CCc1ccc2oc(-c3ccc(N)cc3)nc2c1 was tested, and the activation was 11.8% (active). In the case of O=C(OC12CCCN(C1)/C(=C/c1cccnc1)C2)C1CCCC1 (stereo unspecified), the activation is reported as -3.57% (inactive). For CC[C@H](NC(=O)[C@H](Cc1ccccc1)NC(=O)[C@H]1O[C@@H](n2cnc3c(=O)[nH]c(N)nc32)[C@H](O)[C@@H]1O)c1ccccc1, the activation was -0.3% (inactive). In the case of c1ccc(-c2c[nH]c(-c3ccccc3)c2)cc1, the activation is reported as 2.47% (inactive). C[C@@H]1ON(C)[C@H]2C[C@H]3c4cc(N5CCOCC5)ccc4CCN3C[C@@H]12 was tested, and the activation was -1.8% (inactive). In the case of Nc1[nH]c(C(=O)c2ccccc2)c(-c2ccc(Cl)cc2Cl)c1C(=O)c1ccccc1, the activation is reported as -1.47% (inactive). COc1ccc(-c2ccc3c(n2)CCCN3S(=O)(=O)c2ccc(C)cc2)cc1 was tested, and the activation was -0.08% (inactive). CCC(CO)Nc1cccc2c1S(=O)(=O)N(Cc1cn(Cc3ccccc3C(F)(F)F)nn1)Cc1ccccc1O2 (stereo unspecified) was tested, and the activation was -0.6% (inactive). With Cc1ccc(S(=O)(=O)NCCC(=O)Nc2cccc(S(N)(=O)=O)c2)cc1C the activation was -1.34% (inactive). Cc1nc2ccccc2nc(C)c1=NOCc1ccc(Cl)cc1Cl was tested, and the activation was 6.04% (active). In the case of COc1ccc(N2CCN(CCNS(=O)(=O)c3ccc(Cl)s3)CC2)cc1, the activation is reported as 0.26% (inactive). CN(C)CCNC(=O)c1ccc(-c2cn3c(-c4ccc(Oc5ccccc5)cc4)cnc3cn2)cc1 was tested, and the activation was -0.28% (inactive). With NS(=O)(=O)c1ccccc1NC(=O)c1c(O)c2ccccc2[nH]c1=O the activation was 15.2% (active).
